Structures are written as SMILES. The whole screen tested about 39,000 compounds, of which about 1,500 (3.8%) were called active. The full list was thinned out, with actives kept by preference.

Data on 17 compounds can be found in the antibiotic and cytotoxicity screens of Wong et al. (2023).

This experiment concerns HSkMC (human skeletal muscle cells). Kind of experiment: cytotoxicity call (relative viability < 0.9). As to conditions: 10 µM.
Take `COc1ccccc1C#Cc1ccc2c(c1)O[C@@H](CN(C)Cc1cccnc1)[C@@H](C)CN([C@@H](C)CO)S2(=O)=O`: the cytotoxicity call is “inactive”.

Turning to `Cn1cnc(-c2cc3nccc(Oc4ccc(NC(=S)NC(=O)Cc5ccccc5)cc4F)c3s2)c1`, the cytotoxicity call was “inactive”.

For the compound `CO[C@H]1CN(C)C(=O)c2ccc(NC(=O)CC(F)(F)F)cc2OC[C@H](C)N(C(=O)C2CCOCC2)C[C@H]1C`, the cytotoxicity call was “inactive”. Under `C[C@@H]1CN([C@@H](C)CO)C(=O)c2cc(NC(=O)Nc3cccc4ccccc34)ccc2O[C@@H](C)CCCCO[C@H]1CN(C)CC1CC1` stands “inactive”. Under `C[C@H]1CCCCO[C@H](CN(C)S(=O)(=O)c2ccccc2)[C@@H](C)CN([C@@H](C)CO)C(=O)c2cc(NS(=O)(=O)c3cn(C)cn3)ccc2O1` stands “inactive”; under `COc1ccc([Si](C)(C)[C@H]2[C@H](CCO)O[C@@]3(C(=O)N(Cc4ccccc4)c4ccc(N(C=O)c5ccccc5)cc43)[C@@H]2C)cc1`, “inactive”.

On to `Cc1ccccc1S(=O)(=O)N1C[C@H](O)COC[C@@H]2O[C@H](CC(=O)NCc3ccccc3Cl)CC[C@H]21`, for which the cytotoxicity call was “inactive”. Under `COc1ccc(NC(=O)N(C)C[C@H]2OCCCC[C@@H](C)Oc3ccc(NC(=O)NC(C)C)cc3C(=O)N([C@H](C)CO)C[C@@H]2C)cc1` stands “inactive”. Under `COCC(=O)N1C[C@@H](C)[C@H](OC)CN(C)C(=O)c2ccc(NC(=O)Nc3cccc(F)c3)cc2OC[C@H]1C` stands “inactive”; under `C[C@@H]1CN([C@@H](C)CO)C(=O)c2cc(NS(=O)(=O)c3ccc(Cl)cc3)ccc2O[C@@H](C)CCCCO[C@H]1CN(C)S(=O)(=O)c1ccc(F)cc1`, “inactive”.

As to `C[C@@H]1CN([C@H](C)CO)C(=O)Cc2cc(NC(=O)CCC(F)(F)F)ccc2O[C@H]1CN(C)Cc1ccc(-c2ccccc2)cc1`, the cytotoxicity call was “inactive”.

For the compound `C[C@H](CO)N1C[C@H](C)[C@@H](CN(C)Cc2ccccc2)OCCCC[C@H](C)Oc2ccc(NC(=O)Nc3ccc(C(F)(F)F)cc3)cc2C1=O`, the cytotoxicity call is “active”.

As to `CNS(=O)(=O)c1ccc(C)cc1`, the cytotoxicity call is “inactive”. The entry for `CNC(=O)C[C@H]1CC[C@@H]2[C@H](COC[C@H](O)CN2C(=O)c2ccccn2)O1` is “inactive”; for `C[C@@H]1CCCCO[C@@H](CN(C)CC2CCCCC2)[C@H](C)CN([C@@H](C)CO)C(=O)c2cc(NC(=O)Nc3ccc(C(F)(F)F)cc3)ccc2O1` it is “active”. Under `C[C@H]1CN([C@@H](C)CO)C(=O)Cc2cc(NC(=O)Nc3ccc(C(F)(F)F)cc3)ccc2O[C@H]1CN(C)C(=O)Nc1ccccc1` stands “active”. Under `C[C@@H]1CN([C@H](C)CO)C(=O)c2cc(NC(=O)Nc3ccc(F)cc3)ccc2O[C@@H](C)CCCCO[C@H]1CN(C)Cc1ccccc1` stands “active”.
